The text below walks through data of PubChem BioAssay (EPA / NIEHS).

Molecules are shown by their SMILES. Calls of active or inactive are those of the source. How the source made its calls: active means hit-call score of the fitted dose curve at least 0.9, where 1 is the maximum; inactive means score below 0.9.

Conditions in all cases: mRNA level, 48 h; actives raise or lower the signal
Read-out in assay [1]: Bcl-2 (BID) gene, BID (gene 637)
Kind of assay: LTEA_HepaRG_BID: Life Technologies and Expression Analysis (LTEA) Assay for Bcl-2 (BID) gene using HepaRG (AID 2283476). In outline:
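Duplicate 48 h treatments of HepaRG cells in serum-free induction medium spanned 100 uM downward in half-log steps, 0.5% DMSO. Transcript change quantified by qRT-PCR against three housekeeping genes, fitted up or down versus DMSO.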

Read-out in another assay: Caspase-3 (Homo sapiens) (UniProt P42574)
Kind of assay: LTEA_HepaRG_CASP3: Life Technologies and Expression Analysis (LTEA) Assay for cysteine-aspartic acid protease (CASP3) using HepaRG (AID 2283477). In outline: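 Expression of CASP3 was quantified by TaqMan qRT-PCR against three housekeeping genes (ACTB, GAPDH, POLR2A), bidirectionally versus 0.5% DMSO. HepaRG cultures received compounds in duplicate, top 100 uM with half-log steps, for 48 h in serum-free induction medium.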

Read-out in assay [2]: Cytochrome P450 (CYP24A1), CYP24A1 (gene 1591)
The experiment in a line: LTEA_HepaRG_CYP24A1: Life Technologies and Expression Analysis (LTEA) Assay for Cytochrome P450 (CYP24A1) using HepaRG (AID 2283478). In outline: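 mRNA of CYP24A1 quantified by TaqMan qRT-PCR (ACTB/GAPDH/POLR2A normalization) after 48 h chemical exposure of HepaRG cells, top concentration 100 uM, half-log steps, 0.5% DMSO vehicle, duplicates. Curves fitted bidirectionally against DMSO baseline.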

Read-out in assay [3]: Cytochrome P450 (CYP1A2), CYP1A2 (gene 1544)
The experiment in a line: LTEA_HepaRG_CYP1A2: Life Technologies and Expression Analysis (LTEA) Assay for Cytochrome P450 (CYP1A2) using HepaRG (AID 2283479). The method in brief:
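CYP1A2 transcript measured by TaqMan qRT-PCR against three housekeeping genes after 48-hour chemical exposure of HepaRG cells. Eight-point half-log series topping at 100 uM in 0.5% DMSO, duplicates; gain or loss fitted relative to vehicle.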

Read-out in assay [4]: cysteine-aspartic acid protease (CASP8), CASP8 (gene 841)
Kind of assay: LTEA_HepaRG_CASP8: Life Technologies and Expression Analysis (LTEA) Assay for cysteine-aspartic acid protease (CASP8) using HepaRG (AID 2283480). In outline: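 CASP8 transcript measured by TaqMan qRT-PCR with ACTB/GAPDH/POLR2A normalization, after 48 h chemical exposure of HepaRG cells in serum-free induction medium. Eight concentrations, top 100 uM, half-log steps, 0.5% DMSO vehicle; fits in both directions versus DMSO.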

Read-out in assay [5]: Cytochrome P450 (CYP2B6), CYP2B6 (gene 1555)
The experiment in a line: LTEA_HepaRG_CYP2B6: Life Technologies and Expression Analysis (LTEA) Assay for Cytochrome P450 (CYP2B6) using HepaRG (AID 2283481). The method in brief: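 CYP2B6 transcript level quantified by qRT-PCR against three housekeeping genes, fitted bidirectionally relative to DMSO. HepaRG cultures received chemicals for 48 h, 8-point half-log series from 100 uM in 0.5% DMSO, duplicate wells, serum-free induction medium.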

Read-out in assay [6]: Cytochrome P450 2C19 (Homo sapiens) (UniProt P33261)
The experiment in a line: LTEA_HepaRG_CYP2C19: Life Technologies and Expression Analysis (LTEA) Assay for CYP2C19 using HepaRG (AID 2283482). In outline:
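CYP2C19 transcript levels by qRT-PCR, normalized to three housekeeping genes, in HepaRG cells after 48 h chemical exposure. Eight-point half-log series topping at 100 uM, 0.5% DMSO vehicle. Increases and decreases both fitted against DMSO.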

Read-out in the next assay: CYP2C8 (gene 1558)
The experiment in a line: LTEA_HepaRG_CYP2C8: Life Technologies and Expression Analysis (LTEA) Assay for CYP2C8 using HepaRG (AID 2283483). In outline:
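CYP2C8 expression measured by TaqMan qRT-PCR and normalized to three housekeeping genes. HepaRG cultures were treated for 48 h with an eight-point half-log series topping at 100 uM, vehicle 0.5% DMSO, duplicates; fitted both directions against DMSO.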

Read-out in the next assay: CYP2C9 (gene 1559)
Kind of assay: LTEA_HepaRG_CYP2C9: Life Technologies and Expression Analysis (LTEA) Assay for CYP2C9 using HepaRG (AID 2283484). In outline:
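CYP2C9 transcript level, quantified by TaqMan qRT-PCR against three housekeeping genes, was fitted bidirectionally relative to 0.5% DMSO. HepaRG cultures were treated 48 h, in duplicate, at eight half-log concentrations topping at 100 uM.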

Read-out in another assay: CYP2E1 (gene 1571)
The experiment in a line: LTEA_HepaRG_CYP2E1: Life Technologies and Expression Analysis (LTEA) Assay for CYP2E1 using HepaRG (AID 2283485). In outline: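 CYP2E1 transcript measured by Fluidigm qRT-PCR against three housekeeping genes in human HepaRG cells treated 48 h (top 100 uM, half-log steps, 0.5% DMSO vehicle). Gain or loss fitted relative to DMSO baseline.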

Read-out in a further assay: CYP4A11 (gene 1579)
The experiment in a line: LTEA_HepaRG_CYP4A11: Life Technologies and Expression Analysis (LTEA) Assay for CYP4A11 using HepaRG (AID 2283486). The method in brief: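 Readout is CYP4A11 transcript level by qRT-PCR, normalized to three housekeeping genes and fitted bidirectionally against 0.5% DMSO. Human HepaRG cells were treated 48 h, in duplicate, with an 8-point half-log series topping at 100 uM.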

Read-out in assay [7]: Cytochrome P450 3A4 (Homo sapiens) (UniProt P08684)
Kind of assay: LTEA_HepaRG_CYP3A4: Life Technologies and Expression Analysis (LTEA) Assay for CYP3A4 using HepaRG (AID 2283487). In outline: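 HepaRG, 48 h exposure, 8-pt CRC from 100 uM (half-log), 0.5% DMSO, duplicates; serum-free induction medium. Readout: CYP3A4 mRNA, qRT-PCR, ACTB/GAPDH/POLR2A normalization. Bidirectional fit vs DMSO.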

Read-out in assay [8]: DNA damage-inducible transcript 3 (DDIT3), DDIT3 (gene 1649)
The experiment in a line: LTEA_HepaRG_DDIT3: Life Technologies and Expression Analysis (LTEA) Assay for DNA damage-inducible transcript 3 (DDIT3) using HepaRG (AID 2283488). In outline: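 DDIT3 transcript was quantified by qRT-PCR with ACTB/GAPDH/POLR2A normalization after 48 h chemical treatment of differentiated HepaRG cells in 0.5% DMSO. Dosing was eight-point, half-log, top 100 uM, duplicate wells. Curves fitted bidirectionally versus DMSO.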

Read-out in assay [9]: Pro-epidermal growth factor (Homo sapiens) (UniProt P01133)
The experiment in a line: LTEA_HepaRG_EGF: Life Technologies and Expression Analysis (LTEA) Assay for Epidermal growth factor (EGF) using HepaRG (AID 2283489). In outline: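 EGF transcript measured by Fluidigm TaqMan qRT-PCR with three housekeeping genes for normalization, 48 h after dosing HepaRG cultures in duplicate (top 100 uM, half-log steps, 0.5% DMSO vehicle). Gain or loss relative to DMSO fitted.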

Read-out in assay [10]: Early growth response protein 1 (EGR1) transcription factor, EGR1 (gene 1958)
Kind of assay: LTEA_HepaRG_EGR1: Life Technologies and Expression Analysis (LTEA) Assay for Early growth response protein 1 (EGR1) transcription factor using HepaRG (AID 2283490). In outline:
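EGR1 transcript levels quantified by qRT-PCR (Fluidigm arrays) against three housekeeping genes after 48 h chemical exposure of HepaRG cells. Eight-point half-log series topping at 100 uM, 0.5% DMSO vehicle, analyzed for gain or loss.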

Read-out in assay [11]: Ezrin (EZR), EZR (gene 7430)
The experiment in a line: LTEA_HepaRG_EZR: Life Technologies and Expression Analysis (LTEA) Assay for Ezrin (EZR) using HepaRG (AID 2283491). The method in brief: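 Read-out is EZR transcript level by qRT-PCR, normalized to three housekeeping genes and fitted bidirectionally against the DMSO control. Human HepaRG cells received test chemicals for 48 h at eight half-log concentrations up to 100 uM in 0.5% DMSO.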

Read-out in assay [12]: Cytochrome P450 3A7 (Homo sapiens) (UniProt P24462)
Kind of assay: LTEA_HepaRG_CYP3A7: Life Technologies and Expression Analysis (LTEA) Assay for CYP3A7 using HepaRG (AID 2283492). The method in brief:
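CYP3A7 transcript measured by qRT-PCR (ACTB, GAPDH, POLR2A normalization) after 48 h chemical exposure of HepaRG cells in duplicate. Eight half-log concentrations, maximum 100 uM, 0.5% DMSO vehicle; bidirectional curve fitting against DMSO baseline.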

Read-out in another assay: CYP3A5 (gene 1577)
The experiment in a line: LTEA_HepaRG_CYP3A5: Life Technologies and Expression Analysis (LTEA) Assay for CYP3A5 using HepaRG (AID 2283493). In outline: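 mRNA levels were quantified by qRT-PCR on Fluidigm arrays and normalized to three housekeeping genes. Differentiated HepaRG cells received 48 h exposure (top 100 uM, half-log steps, 0.5% DMSO vehicle, duplicate); bidirectional fitting versus DMSO.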

Read-out in assay [13]: Fatty Acid-Binding Protein 1 (FABP1), FABP1 (gene 2168)
The experiment in a line: LTEA_HepaRG_FABP1: Life Technologies and Expression Analysis (LTEA) Assay for Fatty Acid-Binding Protein 1 (FABP1) using HepaRG (AID 2283494). In outline: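 FABP1 expression by TaqMan qRT-PCR, normalised to three housekeeping genes, in HepaRG cells after 48 h chemical treatment. Eight-point half-log series topping at 100 uM in 0.5% DMSO, duplicates; gain or loss fitted relative to vehicle.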

Read-out in assay [14]: Cytochrome P450 4A22 (Homo sapiens) (UniProt Q5TCH4)
Kind of assay: LTEA_HepaRG_CYP4A22: Life Technologies and Expression Analysis (LTEA) Assay for Cytochrome P450 4A22 (CYP4A22) using HepaRG (AID 2283495). In outline:
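Gene expression measured by qRT-PCR against three housekeeping genes (ACTB, GAPDH, POLR2A), with gain or loss fitted relative to 0.5% DMSO vehicle. HepaRG cultures received 48 h chemical treatment, top concentration 100 uM, half-log steps, duplicate wells.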

Sequence of Caspase-3 (Homo sapiens) (P42574 whole entry, looked up): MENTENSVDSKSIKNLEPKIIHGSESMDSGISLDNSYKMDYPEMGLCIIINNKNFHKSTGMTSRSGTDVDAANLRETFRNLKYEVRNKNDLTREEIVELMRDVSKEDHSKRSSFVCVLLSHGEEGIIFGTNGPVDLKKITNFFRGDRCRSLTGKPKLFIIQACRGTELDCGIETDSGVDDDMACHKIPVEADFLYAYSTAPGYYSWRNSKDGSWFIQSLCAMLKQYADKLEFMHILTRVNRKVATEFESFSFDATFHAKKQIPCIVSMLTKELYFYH
Sequence of Cytochrome P450 3A7 (Homo sapiens) (P24462 whole entry, looked up): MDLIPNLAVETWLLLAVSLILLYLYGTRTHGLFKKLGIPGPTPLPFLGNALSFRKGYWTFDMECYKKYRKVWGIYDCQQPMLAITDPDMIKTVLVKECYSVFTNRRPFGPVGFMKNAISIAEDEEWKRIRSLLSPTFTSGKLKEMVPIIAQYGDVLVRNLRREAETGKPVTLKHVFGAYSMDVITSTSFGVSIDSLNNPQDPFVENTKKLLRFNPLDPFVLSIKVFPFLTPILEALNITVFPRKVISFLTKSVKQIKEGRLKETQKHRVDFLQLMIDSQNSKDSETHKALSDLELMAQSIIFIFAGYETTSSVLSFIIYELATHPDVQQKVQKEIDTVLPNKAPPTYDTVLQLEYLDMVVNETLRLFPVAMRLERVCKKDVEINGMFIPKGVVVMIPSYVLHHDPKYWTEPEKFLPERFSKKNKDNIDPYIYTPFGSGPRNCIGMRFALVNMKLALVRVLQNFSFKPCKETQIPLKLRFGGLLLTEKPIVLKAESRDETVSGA
Sequence of Cytochrome P450 3A4 (Homo sapiens) (P08684 whole entry, looked up): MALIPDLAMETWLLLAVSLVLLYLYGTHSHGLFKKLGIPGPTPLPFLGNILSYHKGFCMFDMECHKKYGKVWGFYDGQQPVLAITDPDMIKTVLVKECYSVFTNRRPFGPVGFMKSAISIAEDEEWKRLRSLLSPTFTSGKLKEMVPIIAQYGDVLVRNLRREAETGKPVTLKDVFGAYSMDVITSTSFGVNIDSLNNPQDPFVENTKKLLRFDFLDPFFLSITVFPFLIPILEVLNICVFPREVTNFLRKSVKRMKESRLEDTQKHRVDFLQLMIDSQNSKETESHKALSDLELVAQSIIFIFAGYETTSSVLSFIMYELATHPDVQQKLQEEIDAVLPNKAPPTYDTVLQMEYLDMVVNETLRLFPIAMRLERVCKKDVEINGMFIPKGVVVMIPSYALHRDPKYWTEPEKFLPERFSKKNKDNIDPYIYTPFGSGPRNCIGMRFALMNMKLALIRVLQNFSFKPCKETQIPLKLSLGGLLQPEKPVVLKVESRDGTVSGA
Sequence of Cytochrome P450 2C19 (Homo sapiens) (P33261 whole entry, looked up): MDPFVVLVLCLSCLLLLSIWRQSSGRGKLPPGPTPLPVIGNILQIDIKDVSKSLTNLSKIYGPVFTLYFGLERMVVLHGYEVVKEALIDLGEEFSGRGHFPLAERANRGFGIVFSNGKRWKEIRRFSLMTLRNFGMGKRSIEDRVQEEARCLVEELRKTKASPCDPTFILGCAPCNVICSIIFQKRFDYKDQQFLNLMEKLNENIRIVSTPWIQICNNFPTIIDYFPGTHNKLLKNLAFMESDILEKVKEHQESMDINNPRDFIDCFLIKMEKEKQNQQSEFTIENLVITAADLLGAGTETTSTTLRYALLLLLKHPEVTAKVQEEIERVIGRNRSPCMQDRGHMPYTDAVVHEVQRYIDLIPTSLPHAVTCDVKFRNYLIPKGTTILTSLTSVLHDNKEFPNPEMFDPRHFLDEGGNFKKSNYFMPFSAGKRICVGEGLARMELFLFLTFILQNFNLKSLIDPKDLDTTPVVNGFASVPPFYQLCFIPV

In the case of `CCCCCCCCCCCCCCCO`, the molecule was called inactive (in [1]; in the assay with Caspase-3 (Homo sapiens); in [2]; in [3]; in [4]; in [5]). Further, the call (in assay [6]; with CYP2C8 (gene 1558); in the assay with CYP2C9 (gene 1559); in the assay with CYP2E1 (gene 1571); with CYP4A11 (gene 1579); in [7]) was inactive. Moreover, the molecule was classed as inactive (in [8]; in [9]; in assay [10]; in assay [11]; in assay [12]; with CYP3A5 (gene 1577)). Besides, the outcome in assay [13] and in assay [14] was inactive.
On to `O=C1CCC(N2C(=O)c3ccccc3C2=O)C(=O)N1` (stereo not drawn), for which the outcome (in assay [1]; in the assay with Caspase-3 (Homo sapiens); in [2]; in assay [3]; in [4]; in assay [5]) was inactive. The call (in assay [6]; with CYP2C8 (gene 1558); with CYP2C9 (gene 1559); with CYP2E1 (gene 1571); with CYP4A11 (gene 1579); in assay [7]) was inactive. For the same molecule, the molecule was called inactive (in [10]; in assay [11]; in assay [12]; with CYP3A5 (gene 1577); in assay [13]; in assay [14]).
As a reminder, the AC50 is the midpoint of the concentration-response curve, whichever way the signal moves. Consider `CC(C)(O)c1coc(S(=O)(=O)NC(=O)Nc2c3c(cc4c2CCC4)CCC3)c1`, for which the molecule was classed as inactive (with Caspase-3 (Homo sapiens); in assay [2]; in [4]; in the assay with CYP2C8 (gene 1558); with CYP2C9 (gene 1559); in the assay with CYP4A11 (gene 1579)). Further, the outcome (in assay [8]; in assay [9]; in [10]; in [11]; with CYP3A5 (gene 1577); in assay [13]) was inactive. In assay [14], the result was inactive. The AC50 in [3] was 50 µM (active); in assay [5], 2.62 µM (active); with CYP2E1 (gene 1571), 36.8 µM (active); in assay [12], 10.5 µM (active).
`CCNc1ccccc1`: the outcome (in assay [1]; in the assay with Caspase-3 (Homo sapiens); in assay [2]; in assay [4]; in assay [6]; with CYP2C8 (gene 1558)) was inactive. Besides, the outcome (with CYP2C9 (gene 1559); with CYP2E1 (gene 1571); in the assay with CYP4A11 (gene 1579); in assay [7]; in [9]; in [10]) was inactive. The result (in [11]; in assay [12]; with CYP3A5 (gene 1577); in assay [13]; in [14]) was inactive. For the same molecule, the concentration at half-maximal activity (AC50) is 16.5 µM (active) in [3] and 28.3 µM (active) in assay [5].
As for `CCN(C(=O)c1cc(C)cc(OC[C@H](C)Nc2ccncc2)c1)C(C)C`, the AC50 is 0.143 µM (active) in assay [1]; 19.6 µM (active) with Caspase-3 (Homo sapiens); 12.7 µM (active) in [3]; 7.91 µM (active) in assay [5]; 8.16 µM (active) in assay [6]; 58.4 µM (active) with CYP2C8 (gene 1558). The AC50 with CYP2C9 (gene 1559) was 56.6 µM (active); with CYP2E1 (gene 1571), 27.9 µM (active); with CYP4A11 (gene 1579), 33.8 µM (active); in [7], 8.63 µM (active); in [12], 8.43 µM (active); in [13] it was 2.25 µM (active). In assay [14], the concentration at half-maximal activity (AC50) is 33.8 µM (active). Also, the result (in [2]; in [4]; in [9]; in assay [10]; in assay [11]; with CYP3A5 (gene 1577)) was inactive.
